In PubChem BioAssay (NCATS):
Values joined by “and” are separate entries in the source; they are usually repeats but may differ in a detail not shown here. Equal entries are not always repeated. Inconclusive results are not listed. Entries that show only a call come without a potency. Some structures have more than one record in an assay (separate samples or runs), and their calls can disagree. Active and inactive are the calls of the source. Calls follow the shape of the dose curve; as a rule, active = well fitted curve in the direction sought with a large enough effect; inconclusive = small, poorly fitted or top-dose-only effect, or another doubt; inactive = no such curve, though single readings can be large; an effect the other way counts as inactive or inconclusive.

What was measured:
[1] = biological target: Nicotinamide N-methyltransferase (Homo sapiens) (UniProt P40261); test: Confirmatory Screen for Target Class Profiling of Small Molecule Inhibitors of Methyltransferases (AID 1745852); settings: MTase-Glo luminescence, SAH detection, recombinant enzyme; measured here: NNMT max response; stronger effect = lower value
[2] = biological target: Phenylethanolamine N-methyltransferase (Homo sapiens) (UniProt P11086); test: as above; settings: MTase-Glo luminescence, SAH detection, recombinant enzyme; measured here: PNMT max response; stronger effect = lower value
[3] = biological target: Glutathione peroxidase 1 (Homo sapiens) (UniProt P07203); test: Primary qHTS Assay for Inhibitors of Recombinant Selenoprotein Glutathione Peroxidase 1 (GPX1) (AID 1845191); settings: recombinant GPX1, GR-coupled NADPH fluorescence, 15 min; series mostly up to 48.8 µM; also: nearly all actives have a fitted effect of over 65% in size; also: potency is read from the fitted curve at half-maximal effect
Summary of the method: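 GPX1 10 nM, GR 100 nM, GSH 1 mM, NADPH 0.5 mM, CHP 0.5 mM (final). 30-min cpd preincubation, RT. Ex340/Em450 read t=0, t=15 min.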

[4] = biological target: Phospholipid hydroperoxide glutathione peroxidase GPX4 (Homo sapiens) (UniProt P36969); test: Primary qHTS Assay for Inhibitors of Recombinant Selenoprotein Glutathione Peroxidase 4 (GPX4) (AID 1845192); settings: recombinant GPX4, GR-coupled NADPH fluorescence, 15 min; series mostly up to 50 µM; also: nearly all actives have a fitted effect of over 65% in size; also: potency is read from the fitted curve at half-maximal effect
Summary of the method: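 qHTS, GR-coupled: GPX4 200 nM + cpd 30 min RT → GSH 1 mM, NADPH 0.5 mM, GR 100 nM → CHP 0.5 mM start; fluor 340/450 at t0 and t15 min; no-enzyme wells as control.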

[5] = biological target: Luciferin 4-monooxygenase (Photinus pyralis) (UniProt P08659); test: Primary firefly luciferase (FLuc) qHTS assay for identification of artifact compounds. (AID 1845220); settings: purified firefly luciferase, luminescence, 5 min; series mostly up to 54.1 µM; also: nearly all actives have a fitted effect of over 60% in size
Summary of the method: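 In this counter-screen for luciferase artifacts, test compounds met substrate (10 uM each luciferin and ATP) before 10 nM enzyme started the reaction. Light output was measured 5 min later.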

[6] = Primary fluorescence-based thiol-reactive (MSTI) qHTS assay for identification of artifact compounds. (AID 1845221); settings: MSTI thiol-reactivity probe, 1 h; series mostly up to 53.8 µM; also: nearly all actives have a fitted effect of over 65% in size; also: potency is read from the fitted curve at half-maximal effect
Summary of the method: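 In PBS pH 7.4 with 2% DMSO, each compound met 4 uM MSTI for one hour at ambient temperature, shielded from light, before fluorescence detection.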

[7] = system: Nanoluciferase (engineered Oplophorus gracilirostris luciferase); test: Primary Nanoluciferase (NLuc) qHTS assay for identification of artifact compounds. (AID 1845222); settings: NLuc-conditioned medium, Nano-Glo luminescence, 5 min; series mostly up to 54.1 µM;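 also: NLuc secreted into diluted conditioned medium of S16 cells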
Summary of the method: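 Using secreted nanoluciferase in S16 culture medium (0.22 um filtered, 1:55 dilution), compounds were preincubated 15 min at RT. Signal was generated with Nano-Glo reagent (1:100) over 5 min.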

[8] = Primary redox qHTS assay for identification of artifact compounds. (AID 1845223); settings: Amplex Red/HRP redox cycling with DTT, fluorescence; series mostly up to 53.8 µM; also: potency is read from the fitted curve at half-maximal effect
Summary of the method: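 Redox-cycling detection via DTT (250 uM final) oxidation coupled to Amplex Red (25 uM)/HRP (250 mU/mL) in HBSS. 15 min preincubation plus 30 min after DTT, room temperature. Ex/Em 525/598 nm; 4-parameter Hill fit against DMSO and 10 uM DA3003.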

[9] = biological target: Metallo-beta-lactamase type 2 (Klebsiella pneumoniae) (UniProt C7C422); test: qHTS to identify inhibitors of the New Delhi Metallo-beta-lactamase (NDM): assay validation screen against the NCATS LOPAC Collection (AID 1794843); settings: NDM-1 enzyme, nitrocefin hydrolysis, absorbance 485 nm; series mostly up to 38.4 µM
Summary of the method: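 Absorbance at 485 nm from nitrocefin turnover (50 uM solution added), read at plateau, gives the read-out. Compounds in DMSO were incubated first with 2 nM final NDM-1 in pH 7.0 HEPES buffer containing 1 uM ZnSO4 and 0.01% Tween20.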

Sequence of Phenylethanolamine N-methyltransferase (Homo sapiens) (P11086 whole entry, looked up): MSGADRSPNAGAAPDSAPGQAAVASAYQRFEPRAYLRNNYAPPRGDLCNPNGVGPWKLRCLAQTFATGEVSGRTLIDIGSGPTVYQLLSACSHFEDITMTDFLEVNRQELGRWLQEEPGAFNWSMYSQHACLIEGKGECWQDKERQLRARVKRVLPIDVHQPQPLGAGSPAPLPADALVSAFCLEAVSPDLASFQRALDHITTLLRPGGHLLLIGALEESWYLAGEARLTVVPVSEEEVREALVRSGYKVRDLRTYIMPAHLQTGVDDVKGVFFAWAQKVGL
Sequence of Phospholipid hydroperoxide glutathione peroxidase GPX4 (Homo sapiens) (P36969 whole entry, looked up): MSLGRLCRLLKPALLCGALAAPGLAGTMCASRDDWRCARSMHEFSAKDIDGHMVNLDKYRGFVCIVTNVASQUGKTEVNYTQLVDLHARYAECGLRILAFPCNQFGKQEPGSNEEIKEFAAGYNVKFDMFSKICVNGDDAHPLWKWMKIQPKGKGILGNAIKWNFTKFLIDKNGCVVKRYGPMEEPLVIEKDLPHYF
Sequence of Glutathione peroxidase 1 (Homo sapiens) (P07203 whole entry, looked up): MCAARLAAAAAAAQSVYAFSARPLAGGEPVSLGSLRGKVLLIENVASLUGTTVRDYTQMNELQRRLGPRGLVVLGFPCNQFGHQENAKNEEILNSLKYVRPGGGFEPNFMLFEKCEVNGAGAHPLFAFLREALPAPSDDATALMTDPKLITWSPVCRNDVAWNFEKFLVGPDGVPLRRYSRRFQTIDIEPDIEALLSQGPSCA
Sequence of Nicotinamide N-methyltransferase (Homo sapiens) (P40261 whole entry, looked up): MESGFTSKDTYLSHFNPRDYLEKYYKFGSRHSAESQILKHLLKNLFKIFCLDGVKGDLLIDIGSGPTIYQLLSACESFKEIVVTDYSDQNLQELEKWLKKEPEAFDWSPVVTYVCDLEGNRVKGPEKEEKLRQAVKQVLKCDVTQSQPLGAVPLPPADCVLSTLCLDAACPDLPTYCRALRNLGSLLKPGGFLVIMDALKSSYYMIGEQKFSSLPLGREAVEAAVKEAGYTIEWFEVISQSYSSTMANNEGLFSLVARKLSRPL
Sequence of Metallo-beta-lactamase type 2 (Klebsiella pneumoniae) (C7C422 whole entry, looked up): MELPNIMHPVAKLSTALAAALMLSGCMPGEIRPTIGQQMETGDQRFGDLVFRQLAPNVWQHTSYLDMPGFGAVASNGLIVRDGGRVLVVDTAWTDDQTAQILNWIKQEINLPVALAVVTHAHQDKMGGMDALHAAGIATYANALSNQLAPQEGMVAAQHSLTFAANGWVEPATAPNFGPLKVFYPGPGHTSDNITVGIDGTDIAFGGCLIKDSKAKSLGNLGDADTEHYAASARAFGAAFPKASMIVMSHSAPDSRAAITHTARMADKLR

Row | SMILES | activity [1] | activity [2] | Potency [3] | Potency [4] | Potency [5] | Potency [6] | Potency [7] | Potency [8] | outcome [9]
1 | N#Cc1c(O)c2c(-c3ccc(-c4ccccc4O)cc3)csc2[nH]c1=O | -31.1% | -7.68% | 12.8 µM (active) and inactive | inactive | inactive | inactive | – | – | –
2 | CCn1cc(-c2ccnc3[nH]c(-c4cccc(CN(C)C)c4)cc23)c(-c2ccc(NC(=O)N(C)C)cc2)n1 | -7.11% and -33% | -1.24% and -20% | – | inactive | inactive | inactive | inactive | inactive | –
3 | COc1cc2c(NC3CCN(C(C)C)CC3)nc(C3CCCCC3)nc2cc1OCCCN1CCCC1 | -39.8% | -4.49% | inactive | inactive | inactive | inactive | inactive | inactive | –
4 | CC1(C)CC(=O)c2c(C(F)(F)F)nn(-c3ccc(C(N)=O)c(NC4CCC(OC(=O)CN)CC4)c3)c2C1 (centres undefined) | -47.8% | -0.772% | inactive | inactive | inactive | inactive | inactive | inactive | –
5 | O=C(O)C1(Cc2cccc(Nc3nccs3)n2)CCC(Oc2cccc(Cl)c2F)CC1 (centres undefined) | -34.5% | -68.7% | inactive | inactive | inactive | inactive | inactive | inactive | –
6 | CC[C@@H]1C(=O)N(C)c2cnc(Nc3ccc(C(=O)NC4CCN(C)CC4)cc3OC)nc2N1C1CCCC1 | -45.4% | -31.6% | inactive | inactive | – | – | – | – | –
7 | C=CC(=O)Nc1cccc(Oc2nc(Nc3ccc(N4CCN(C)CC4)cc3)ncc2Cl)c1 | -51.9% | -14.3% | inactive | inactive | inactive | 1.89 µM (active) | inactive | inactive | –
8 | CC(C)c1cc(-c2n[nH]c(=O)n2-c2ccc3c(ccn3C)c2)c(O)cc1O | -33.4% | -21.8% | inactive | inactive | inactive | inactive | inactive | inactive | –
9 | Cc1cc(Nc2cc(N3CCN(C)CC3)nc(Sc3ccc(NC(=O)C4CC4)cc3)n2)n[nH]1 | -2.46% | -1.21% | inactive | inactive | inactive | inactive | – | – | –
10 | Nc1nccc(Oc2ccc(NC(=O)c3c[nH]cc(-c4ccc(F)cc4)c3=O)cc2F)c1Cl | -55.9% | -3% | inactive | inactive | – | inactive | inactive | inactive | –
11 | NC1(Cc2ccc(Cl)cc2)CCN(c2ncnc3[nH]ccc23)CC1 | -26.7% | -31.7% | inactive | inactive | inactive | inactive | inactive | inactive | –
12 | CCn1nnc2c(N3CCOCC3)nc(-c3ccc(NC(=O)Nc4ccc(C(=O)N5CCN(C)CC5)cc4)cc3)nc21 | -65.9% | -1.56% | inactive | inactive | inactive | inactive | inactive | inactive | –
13 | Cc1coc2c1C(=O)C(=O)c1c-2ccc2c1CCCC2(C)C | -48.9% | -37.9% | inactive | – | – | 1.34 µM (active) | inactive | 9.47 µM (active) | –
14 | Nc1ccccc1NC(=O)c1ccc(CNc2nccc(-c3cccnc3)n2)cc1 | -33.2% | -7.44% | inactive | inactive | inactive | inactive | – | inactive | –
15 | Nc1cccc(-c2cc3c(Oc4cccc(O)c4)ncnc3[nH]2)c1 | -47.2% | -55.3% | – | inactive and 14.3 µM (active) | inactive | 9.47 µM (active) | inactive | inactive | –
16 | CNC(=O)CN1CCC(Oc2cc3c(Nc4cccc(Cl)c4F)ncnc3cc2OC)CC1 | -23.1% | -49.9% | – | inactive | inactive | inactive | – | – | –
17 | O=c1c2ccccc2nc2n1CCc1c-2[nH]c2ccccc12 | – | – | inactive | inactive | – | inactive | inactive | inactive | inactive
18 | Cc1nc(Nc2n[nH]c3c2CN(C(=O)N[C@H](CN(C)C)c2ccccc2)C3(C)C)c2sccc2n1 | -22.7% | -1.08% | – | inactive | inactive | inactive | inactive | inactive | –
19 | Cc1c(C)n(Cc2ccc(-c3ccccc3C(=O)O)cc2)c2ccc(C(=O)N[C@@H](C)c3ccc([N+](=O)[O-])cc3)cc12 | -14.9% | -11.9% | inactive | 9.04 µM (active) | inactive | inactive | inactive | inactive | –
20 | Nc1nc(NCCNc2ncc(-n3ccnc3)c(-c3ccc(Cl)cc3Cl)n2)ccc1[N+](=O)[O-] | -47.1% | -4.53% | inactive | inactive | inactive | inactive | – | inactive | –
